Experimental findings from PubChem BioAssay (NCI) are described below.

Molecules are shown by their SMILES. This is part of a sample that, as a whole, favours compounds with a hit. Of some 83,000 tested, about 20% had one in any assay.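 Results are percent growth after 48 hours of single-concentration exposure. 100 means growth as in untreated cells, lower positive values show inhibition; negative values down to -100 show cell death.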 Unmarked numbers belong to inactive results. The source made the active and inactive calls. How the source made its calls: active means growth percent below 10; inactive means the rest.

One test deals with SK-MEL-28 melanoma. The test is described as follows: NCI-60 one-dose screen, 48 h (100 = growth as untreated, 0 = no growth, -100 = all killed). To be noted: 10 µM unless noted.
In the case of `COc1ccc(-n2c(SCC(=O)Nc3ccc(-c4nc5ccccc5[nH]4)cc3)nc3ccccc3c2=O)cc1`, the growth is -64% (active). For `O=C(Oc1ccc2ccc(=O)oc2c1)c1ccc(Cl)cc1`, the growth was 109%. On the same count and under the same terms, with `COc1ccc(C(=O)/C=C/c2ccc(OCc3ccc(Cl)cc3)c(OC)c2)cc1OC` the figure was 83.3%; with `O=C(N/N=C/c1cccs1)c1[nH]c2ccc(Br)cc2c1-c1ccccc1`, 60.7%.

For `Cc1cc2nc3c4cc(Cl)ccc4n(CC(=S)NCCN(C)C)c3nc2cc1C`, the growth was -91.3% (active). Regarding `COc1ccc([C@@H]2c3[nH]c4ccccc4c3CC3C(=O)N(C4CCN(Cc5c(F)cccc5F)CC4)CC(=O)N32)c(OC)c1` (stereo partly specified), the growth is 60.9% [5.26 µM]. Turning to `Cc1cc(C(NC(=O)CCCCCNc2cccc3c2C(=O)N(C2CCC(=O)NC2=O)C3=O)c2cccnc2)c(O)c2ncccc12` (stereo unspecified), the growth is 25.2%. The same measure, in the same setting: the value for `CC(=NNc1ncnc2ccccc12)c1ccc(S(C)(=O)=O)cc1` was 113%; that for `Nc1nc(N)c2c(n1)NC(c1ccc(C(F)(F)F)cc1)CC(c1ccc(Nc3nc(NCCO)nc(Nc4ccc(Cl)cc4)n3)cc1)=N2` (stereo unspecified) was -94.6% (active). In the case of `COc1ccc(/C=C2\SC(=Nc3cc(C)[nH]n3)NC2=O)cc1`, the growth was 85%.

Take `Cn1ccnc1C(=O)/C=C/c1ccc(NC(=O)Nc2ccc(Cl)cc2)cc1`: the growth is 89.9%. Same read-out and setting: with `COC(=O)C1CN(S(=O)(=O)/N=C2\NC(=O)NC2=C(Cl)Cl)C1` the figure was 112%. In the case of `Nc1nc(N)c2c(n1)NC(c1ccc(F)cc1)CC(c1ccc(Nc3nc(NCCO)nc(Nc4ccc(Cl)cc4)n3)cc1)=N2` (stereo unspecified), the growth was -82.9% (active). Consider `COc1cc(/C=C/C(=O)c2cc(OC)c(OC)c(OC)c2)ccc1OCc1ccc(F)cc1`, for which the growth was 81.1%. `CC(O)C(NC(=O)C1CCCN1C(=O)CNC(=O)C1CC(=O)NCC(=O)NC(Cc2c[nH]c3ccccc23)C(=O)NC(Cc2ccc(O)cc2)C(=O)NCC(=O)NC(CO)C(=O)NC(CCC(N)=O)C(=O)NC(Cc2c[nH]c3ccccc23)C(=O)N1)C(=O)NCC(=O)NC(CCC(N)=O)C(=O)NC(CCCNC(=N)N)C(=O)NC(CC(=O)O)C(=O)O` (stereo unspecified): the growth is 99.6%. Still for that read-out and setting: the value for `COc1cc(/C=C/C(=O)c2cc(OC)c(OC)c(OC)c2)ccc1Oc1nc(NCCO)nc(N2CCOCC2)n1` was 31.5%; that for `COc1cc(N=Cc2sc(Nc3nccs3)nc2O)cc(OC)c1OC` was 84.2%.

As for `C#Cc1nc(C2=C(C)C(OC(=O)CCC(=O)O)CC2)cs1` (stereo unspecified), the growth was 115%.

As for `O=C(N/N=C/c1ccc(Br)s1)c1[nH]c2ccc(Br)cc2c1-c1ccccc1`, the growth is 63.1%. Take `COc1cc(/C=C/C(=O)c2ccc(Cl)cc2)ccc1Oc1nc(NCCO)nc(N2CCOCC2)n1`: the growth was 108%. Take `O=C(N/N=C/c1ccco1)c1[nH]c2ccc(Br)cc2c1-c1ccccc1`: the growth is 59.9%. For the compound `COC(=O)C(C)NS(=O)(=O)/N=C1\NC(=O)NC1=C(Cl)Cl` (stereo unspecified), the growth was 99.4%. In the case of `COc1cc(/C=C/C(=O)c2ccc(F)cc2)ccc1Oc1nc(NCCO)nc(N2CCOCC2)n1`, the growth was 91.3%. On the same count and under the same terms, the value for `O=C(CN1CCOCC1)NNc1ncnc2ccccc12` was 71.1%.

A further test has as its system SK-MEL-2 melanoma. The test is described as above. The settings on record: 10 µM unless noted.
For the compound `Cc1cc2nc3c4cc(Cl)ccc4n(CC(=O)NCCN(C)C)c3nc2cc1C`, the growth was 112%. On to `COc1cc(/C=C/C(=O)c2ccc(C)cc2)ccc1Oc1nc(NCCO)nc(N2CCOCC2)n1`, for which the growth is 99.9%. Regarding `O=C(N/N=C/c1ccc(Cl)s1)c1[nH]c2ccc(Br)cc2c1-c1ccccc1`, the growth was 13.1%. As for `NS(=O)(=O)c1cccc(Nc2nc(SCC(=O)c3ccc([N+](=O)[O-])cc3)nc3ccccc23)c1`, the growth was 13.2%. In the case of `Nc1c(C(=O)c2ccc(Br)cc2)oc2nc(-c3cnccn3)cc(-c3cccs3)c12`, the growth was 113%.

Regarding `O=C(N/N=C/c1ccc([N+](=O)[O-])o1)c1[nH]c2ccc(Br)cc2c1-c1ccccc1`, the growth was -12.4% (active). On the same count and under the same terms, with `O=C(N/N=C/c1ccc([N+](=O)[O-])s1)c1[nH]c2ccc(Br)cc2c1-c1ccccc1` the figure was -19.4% (active); with `C#Cc1nc(C2=C(C)C(O)/C(=N/O)C2)cs1` (stereo unspecified), 103%; with `COc1cc(/C=C/C(=O)c2cc(OC)c(OC)c(OC)c2)ccc1OCc1ccccc1`, 80.7%. Same read-out and setting: with `CCCC(=O)NC(c1ccc(N(CC)CC)cc1)c1cc(C)c2cccnc2c1O` (stereo unspecified) the figure was 23%; with `CN1CCc2c(sc3ncnc(N/N=C/c4ccc(Cl)c(Cl)c4)c23)C1`, 117%. For the compound `O=C(N/N=C/c1ccc[nH]1)c1[nH]c2ccc(Br)cc2c1-c1ccccc1`, the growth is 31.9%. `COC(=O)C1CCCN(S(=O)(=O)/N=C2\NC(=O)NC2=C(Cl)Cl)C1` (stereo unspecified): the growth was 106%. Take `C=CCn1c(SCC(=O)c2ccccc2)nnc1-c1c[nH]c2ccccc12`: the growth was 105%. Regarding `COc1ccc(-n2c(SCC(=O)Nc3ccc(-c4nc5ccccc5[nH]4)cc3)nc3ccccc3c2=O)cc1`, the growth was 97.7%. Consider `O=C(Oc1ccc2ccc(=O)oc2c1)c1ccc(Cl)cc1`, for which the growth is 113%. Take `COc1ccc(C(=O)/C=C/c2ccc(OCc3ccc(Cl)cc3)c(OC)c2)cc1OC`: the growth was 83.3%. On the same count and under the same terms, with `O=C(N/N=C/c1cccs1)c1[nH]c2ccc(Br)cc2c1-c1ccccc1` the figure was 20.3%; with `Cc1cc2nc3c4cc(Cl)ccc4n(CC(=S)NCCN(C)C)c3nc2cc1C`, 70.7%.

`COc1ccc([C@@H]2c3[nH]c4ccccc4c3CC3C(=O)N(C4CCN(Cc5c(F)cccc5F)CC4)CC(=O)N32)c(OC)c1` (stereo partly specified): the growth was 74.5% [5.26 µM]. Still for that read-out and setting: the value for `Cc1cc(C(NC(=O)CCCCCNc2cccc3c2C(=O)N(C2CCC(=O)NC2=O)C3=O)c2cccnc2)c(O)c2ncccc12` (stereo unspecified) was -16.9% (active); that for `CC(=NNc1ncnc2ccccc12)c1ccc(S(C)(=O)=O)cc1` was 112%; that for `Nc1nc(N)c2c(n1)NC(c1ccc(C(F)(F)F)cc1)CC(c1ccc(Nc3nc(NCCO)nc(Nc4ccc(Cl)cc4)n3)cc1)=N2` (stereo unspecified) was -80.3% (active).

`COc1ccc(/C=C2\SC(=Nc3cc(C)[nH]n3)NC2=O)cc1`: the growth is 121%. Regarding `Cn1ccnc1C(=O)/C=C/c1ccc(NC(=O)Nc2ccc(Cl)cc2)cc1`, the growth is 110%. In the case of `COC(=O)C1CN(S(=O)(=O)/N=C2\NC(=O)NC2=C(Cl)Cl)C1`, the growth was 108%.

For the compound `Nc1nc(N)c2c(n1)NC(c1ccc(F)cc1)CC(c1ccc(Nc3nc(NCCO)nc(Nc4ccc(Cl)cc4)n3)cc1)=N2` (stereo unspecified), the growth is 26.3%.

As to `COc1cc(/C=C/C(=O)c2cc(OC)c(OC)c(OC)c2)ccc1OCc1ccc(F)cc1`, the growth is 90%. Regarding `CC(O)C(NC(=O)C1CCCN1C(=O)CNC(=O)C1CC(=O)NCC(=O)NC(Cc2c[nH]c3ccccc23)C(=O)NC(Cc2ccc(O)cc2)C(=O)NCC(=O)NC(CO)C(=O)NC(CCC(N)=O)C(=O)NC(Cc2c[nH]c3ccccc23)C(=O)N1)C(=O)NCC(=O)NC(CCC(N)=O)C(=O)NC(CCCNC(=N)N)C(=O)NC(CC(=O)O)C(=O)O` (stereo unspecified), the growth is 116%. Consider `COc1cc(/C=C/C(=O)c2cc(OC)c(OC)c(OC)c2)ccc1Oc1nc(NCCO)nc(N2CCOCC2)n1`, for which the growth was -3.2% (active).

As to `COc1cc(N=Cc2sc(Nc3nccs3)nc2O)cc(OC)c1OC`, the growth is 74%. In the case of `C#Cc1nc(C2=C(C)C(OC(=O)CCC(=O)O)CC2)cs1` (stereo unspecified), the growth is 114%.

For the compound `O=C(N/N=C/c1ccc(Br)s1)c1[nH]c2ccc(Br)cc2c1-c1ccccc1`, the growth was 18.7%.

Consider `COc1cc(/C=C/C(=O)c2ccc(Cl)cc2)ccc1Oc1nc(NCCO)nc(N2CCOCC2)n1`, for which the growth is 99.7%. Turning to `O=C(N/N=C/c1ccco1)c1[nH]c2ccc(Br)cc2c1-c1ccccc1`, the growth is 14.4%. Same read-out and setting: the value for `COC(=O)C(C)NS(=O)(=O)/N=C1\NC(=O)NC1=C(Cl)Cl` (stereo unspecified) was 110%. In the case of `COc1cc(/C=C/C(=O)c2ccc(F)cc2)ccc1Oc1nc(NCCO)nc(N2CCOCC2)n1`, the growth is 93.9%.
